Laboratory results reported in PubChem BioAssay AID1159580 (chemical genetic matrix, 2015).
“And” between values parts separate entries of the source, which are not always exact repeats. Equal values may be shown once. Screen size: about 5,500 compounds; about 2,000 (36%) were called active. Another 18% or so got no clear call; they are omitted. Cut-off read from the data, not from the text of the source: active = normalized growth mostly below about 0.91 (no sharp cut-off); inconclusive = no clear call, values can overlap the other calls; inactive = mostly above about 0.92. This is one part of the list.

Test: chemical genetic growth profiling, strain panel (AID 1159580);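 note: tested at 20 µM; growth read once vehicle control cultures reached saturation at 30 °C; 1 = growth at the plate median or of vehicle wells; lower values mean less growth of the strain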
Details: S. cerevisiae deletion strains, growth OD

Measured: normalized growth

CC(C)NCC(O)COc1cccc2[nH]ccc12 (centres undefined)
inactive: locus YAL013W, strain DEP1, active compounds read low 1 and 0.99 | locus YAL021C, strain ccr4, active compounds read low 1.01 | locus YAL026C, strain drs2, active compounds read low 0.986 | locus YAL030W, strain snc1, active compounds read low 0.982 | locus YAL040C, strain CLN3, active compounds read low 0.983 and 0.988 | locus YBL061C, strain skt5, active compounds read low 0.977 | locus YBR009C, strain hhf1, active compounds read low 0.983 | locus YBR021W, strain FUR4, active compounds read low 1.02 | locus YBR023C, strain chs3, active compounds read low 0.979 | locus YBR171W, strain sec66, active compounds read low 0.979 | locus YBR229C, strain ROT2, active compounds read low 0.999 | locus YBR231C, strain swc5, active compounds read low 0.986 | locus YBR279W, strain paf1, active compounds read low 0.992 | locus YCL011C, strain gbp2, active compounds read low 0.98 | locus YCL016C, strain dcc1, active compounds read low 0.981 | locus YCL029C, strain bik1, active compounds read low 0.993 | locus YCL061C, strain MRC1 (second series), active compounds read low 0.998 and 0.999 | locus YCL061C, strain MRC1, active compounds read low 0.984 | locus YCL069W, strain vba3, active compounds read low 0.983 | locus YCR088W, strain abp1, active compounds read low 0.983 | locus YDL005C, strain med2, active compounds read low 0.988 | locus YDL035C, strain GPR1, active compounds read low 0.993 | locus YDL040C, strain nat1, active compounds read low 0.986 | locus YDL074C, strain BRE1, active compounds read low 1 | locus YDL101C, strain DUN1, active compounds read low 0.988 | locus YDL134C, strain PPH21, active compounds read low 0.989 | locus YDL185W, strain tfp1, active compounds read low 0.947 | locus YDL192W, strain arf1, active compounds read low 0.974 | locus YDR001C, strain nth1, active compounds read low 0.974 | locus YDR069C, strain doa4, active compounds read low 0.976 | locus YDR101C, strain arx1, active compounds read low 0.983 | locus YDR137W, strain rgp1, active compounds read low 0.975 | locus YDR150W, strain NUM1, active compounds read low 1 and 0.997 | locus YDR159W, strain sac3, active compounds read low 0.955 | locus YDR162C, strain NBP2, active compounds read low 0.995 | locus YDR195W, strain ref2 0.927 | locus YDR297W, strain sur2, active compounds read low 0.988 | locus YDR318W, strain mcm21, active compounds read low 0.977 | locus YDR334W, strain swr1, active compounds read low 0.978 | locus YDR335W, strain msn5, active compounds read low 0.983 | locus YDR363W, strain ESC2, active compounds read low 0.991 and 0.993 | locus YDR388W, active compounds read low 0.979 | locus YDR392W, strain spt3, active compounds read low 0.902 | locus YDR502C, strain sam2, active compounds read low 0.986 | locus YEL003W, strain gim4, active compounds read low 0.988 | locus YEL037C, strain rad23, active compounds read low 1.01 | locus YEL061C, strain CIN8 (second series), active compounds read low 0.972 | locus YEL061C, strain CIN8, active compounds read low 0.997 | locus YER002W, strain NOP16, active compounds read low 0.987 and 1.02 | locus YER015W, strain faa2, active compounds read low 0.989 | locus YER016W, strain bim1, active compounds read low 0.979 | locus YER110C, active compounds read low 0.978 | locus YER111C, strain swi4, active compounds read low 0.983 | locus YER155C, strain BEM2 (second series), active compounds read low 0.97 | locus YER155C, strain BEM2, active compounds read low 0.994 | locus YER167W, strain BCK2, active compounds read low 0.991 | locus YFR010W, strain ubp6, active compounds read low 0.961 | locus YGL078C, strain dbp3, active compounds read low 0.99 | locus YGL086W, strain mad1, active compounds read low 0.999 | locus YGL167C, strain pmr1, active compounds read low 0.976 | locus YGL173C, strain kem1, active compounds read low 0.989 | locus YGL227W, strain vid30, active compounds read low 0.977 | locus YGL240W, strain doc1, active compounds read low 0.986 | locus YGL248W, strain PDE1, active compounds read low 0.997 | locus YGL253W, strain hxk2, active compounds read low 0.981 | locus YGR078C, strain PAC10, active compounds read low 0.993 and 1.01 | locus YGR135W, strain pre9, active compounds read low 0.989 | locus YGR229C, strain SMI1, active compounds read low 1.01 | locus YGR252W, strain gcn5, active compounds read low 1.16 | locus YHR013C, strain ard1, active compounds read low 0.943 | locus YHR027C, strain rpn1, active compounds read low 0.986 | locus YHR030C, strain SLT2, active compounds read low 0.99 and 0.988 | locus YHR079C, strain IRE1 (second series), active compounds read low 0.977 | locus YHR079C, strain IRE1, active compounds read low 0.977 | locus YHR094C, strain hxt1, active compounds read low 0.977 | locus YHR129C, strain ARP1, active compounds read low 1 | locus YHR142W, strain chs7, active compounds read low 0.997 | locus YHR200W, strain rpn10, active compounds read low 0.978 | locus YIL066C, strain RNR3, active compounds read low 0.999 | locus YIR030C, strain dcg1, active compounds read low 0.991 | locus YJL092W, strain hpr5, active compounds read low 0.979 | locus YJL095W, strain BCK1 (second series), active compounds read low 0.984 | locus YJL095W, strain BCK1, active compounds read low 1.01 and 0.997 | locus YJL115W, strain asf1, active compounds read low 0.975 | locus YJL129C, strain trk1, active compounds read low 0.997 | locus YJL134W, strain LCB3, active compounds read low 0.984 | locus YJL154C, strain vps35, active compounds read low 0.98 | locus YJL164C, strain tpk1, active compounds read low 1 | locus YJL166W, strain qcr8, active compounds read low 1.01 | locus YJL168C, strain set2, active compounds read low 0.983 | locus YJL187C, strain SWE1 (second series), active compounds read low 0.987 | locus YJL187C, strain SWE1, active compounds read low 0.985 | locus YJR043C, strain POL32, active compounds read low 1 | locus YJR066W, strain TOR1, active compounds read low 0.94
